# An excerpt weighted towards active compounds, which were near 10% of everything screened.
# KinaseGlo FLuc: counter-screen: inhibitors of Kinase-Glo firefly luciferase; Q27757; Kinase-Glo luciferase, ATP luminescence, 8 min; Potency, µM (doses to about 38.3 µM), actives largely listed as inhibitors; 200,000 compounds, 0.28% hits; active = well fitted inhibition curve with a large enough effect; inconclusive = small, poorly fitted or top-dose-only effect; note: nearly all actives have a fitted effect of over 60% in size
#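 Substrate mix (final 50 mM imidazole pH 7.2, 50 mM KCl, 7 mM MgCl2, 10 uM ATP, 0.01% Tween 20, 0.05% BSA) plus pin-tool compound, then Kinase-Glo detection mix; 8 min ambient, luminescence read.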
# ALDH1A1 inh: inhibitors of human aldehyde dehydrogenase 1A1 | P00352 | Purified ALDH1A1, NADH fluorescence, propionaldehyde substrate | Potency, µM (highest dose often 75.3 µM), most hits filed as inhibitors | 220,000 compounds, 7.3% hits | AID 1030
# Target sequence (P00352 whole entry, looked up): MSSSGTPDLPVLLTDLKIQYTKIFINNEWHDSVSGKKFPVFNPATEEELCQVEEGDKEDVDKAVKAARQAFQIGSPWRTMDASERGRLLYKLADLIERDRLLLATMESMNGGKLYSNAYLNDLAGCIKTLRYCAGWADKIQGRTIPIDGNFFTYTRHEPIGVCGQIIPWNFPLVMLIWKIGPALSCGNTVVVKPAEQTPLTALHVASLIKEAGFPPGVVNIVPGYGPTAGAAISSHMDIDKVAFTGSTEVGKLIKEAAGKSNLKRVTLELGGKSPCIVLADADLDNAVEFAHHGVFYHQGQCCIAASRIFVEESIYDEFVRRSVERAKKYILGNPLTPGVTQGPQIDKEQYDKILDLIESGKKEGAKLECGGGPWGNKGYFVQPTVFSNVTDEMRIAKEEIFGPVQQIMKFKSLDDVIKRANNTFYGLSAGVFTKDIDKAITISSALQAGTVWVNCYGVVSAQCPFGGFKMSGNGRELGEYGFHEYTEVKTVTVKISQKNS
# LMNA splice mod: modulators of lamin A splicing | 200,000 compounds, 0.01% hits | AID 1487 | HeLa LMNA splicing GFP/RFP minigene ratio, 48 h | Potency, µM (doses to about 46.1 µM), most hits filed as inhibitors; active = well fitted inhibition curve with a large enough effect in the signal ratio, with a control signal flat, not every such curve was filed as active; inconclusive = small, poorly fitted or top-dose-only effect, or effect the other way, or a change in a side signal; the % refers to the signal ratio
#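 S3 HeLa stable clones carrying a lamin A-EGFP splicing minigene plus DsRed2 were seeded at 600 cells/well in Opti-MEM with 2% FBS, pin-dosed and incubated 48 h at 37°C. Acumen cytometry (488 nm) gave the GFP/RFP total-intensity ratio.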
# PNC assembly inh: perinucleolar compartment assembly inhibition | PC3M PTB-GFP, PNC prevalence imaging, 16 h; stronger effect = lower value | activity change (PNC), negative = inhibition, % at 10 µM | 140,000 compounds, 3.1% hits | AID 2417;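 active = readout at or below -70, meaning at least 70% loss of cells showing the perinucleolar compartment, a nuclear body marking cancer cells; inconclusive = readout between -30 and a set limit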
#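 PC3M cells stably expressing PTB-GFP, 750–1000 cells/well, treated 16 h at 37 °C with compound (23 nl of library stock), in duplicate. After paraformaldehyde fixation and Hoechst stain, imaged at 20x; PNC prevalence scored by image analysis.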
# HPGD inh: blocks human HPGD enzyme activity; 150,000 compounds, 4.3% hits; purified HPGD, NADH fluorescence kinetic, PGE2 substrate; P15428; Potency, µM, usual class: inhibitors
#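 NADH formation kinetics: reaction with 30 uM PGE2 and 1 mM NAD+ (final), 20 nM enzyme, Tris-HCl pH 8 with Tween 20, after 15 min compound preincubation at room temperature. Fluorescence change, last versus first of five reads.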
# Hits are given with their value; - = inactive; ? = inconclusive; . = no result given; ! = not active in a repeat; [ ] = dose if it differs, or a comment. Unless noted, calls come from the whole dose curve; as a rule, active = well fitted inhibition curve with a large enough effect (not every such curve was filed as active); inconclusive = small, poorly fitted or top-dose-only effect, or another doubt; inactive = no such curve, though single readings can be large or run the other way.
SMILES,KinaseGlo FLuc,ALDH1A1 inh,LMNA splice mod,PNC assembly inh,HPGD inh
O=C(Nc1ccccc1)C1=C[C@@H](c2ccc(Br)cc2)C[C@@H](OCCCCO)O1,.,7.94µM,.,.,.
CC(C)NC(=O)N1CC2(CCN(C(=O)c3cc(C(F)(F)F)cc(C(F)(F)F)c3)CC2)C1,-,-,.,.,-
NS(=O)(=O)c1nc(S(=O)(=O)O)c2[nH]cnc2n1,-[7.66 µM],-[13.5 µM],.,.,-
C=CCNc1nc2c3ccccc3n(C(C)=O)c2s1,-,28.2µM,-,-,-
CN(C#N)c1nc(Cl)nc(Nc2cccc(Cl)c2)n1,-,4µM,-,?,-
Cc1cccc(N=Cc2c(O)cc(C)oc2=O)c1,-,?,.,.,.
CN(C)CCCNC(=O)COc1ccc(Br)cc1Cl,-,-,?,-87,-
Cc1ccccc1-c1nc(-n2ccnc2)c2ccccc2n1,-,-,?,.,-
CCC/C(=N\NC(=O)CNC(=O)/C=C/c1ccco1)c1ccccc1,-,-,-,-,-
Cc1nn(-c2ccccc2)c2c1C(c1ccncc1)C(C#N)=C(N)O2 (stereo not drawn),-,14.1µM,-,-,-
CC(C(=O)NC1CCCC1)N1CCN(Cc2ccccc2)CC1 (stereo not drawn),-,3.5µM,.,.,.
CCCCNc1nc(C)nc2c1nc(-c1ccccc1)n2CCCN(CC)CC,-,?,.,.,?
CCCN(Cc1ccccc1)C(=S)Nc1ccc(OCC)cc1,-,-,?,.,.
CC(C)=CCn1cnc2c1C(NOCc1ccccc1)=NCN2,-,-,.,.,-
CC(C)CC(=O)NS(=O)(=O)c1ccc(N)cc1,-,10µM,-,?,-
CN(C)Cc1ccccc1-c1ccc2ncnc(N3CCOCC3)c2c1,-,-,-,.,-
CC1CCCCN1S(=O)(=O)c1cnc(Cl)c(Br)c1 (stereo not drawn),-,2.51µM,-,?,-
Cc1cc(C)c(C(=O)Nc2ccccc2)c(SCC(=O)Nc2ccc(Br)cc2C)n1,.,.,-,.,.
CC(C)c1ccc(S(=O)(=O)/N=C2/C=C(Sc3ncn[nH]3)C(=O)c3ccccc32)cc1,-,1.8µM,?,?,1.4µM
CCC(=O)Nc1nc(-c2ccc3c(c2)OCCO3)cs1,-,?,?,-,-
Cc1ccc(S(=O)(=O)/N=C2/NC(=O)/C(=C/c3ccccc3)S2)cc1,-,?,.,.,.
N.N.N.N.N.N.N.N.N.N.N.N.N.N.O.O.[Cl-].[Cl-].[Cl-].[Cl-].[Cl-].[Cl-].[Ru].[Ru].[Ru],-,-,?,.,-
O=C(CCC1N=C2c3ccccc3N=C(SCc3cccc(F)c3)N2C1=O)NCc1ccc(F)cc1 (stereo not drawn),.,.,-,.,.
CCCCN1C=CC(=C2C(=O)c3ccccc3C2=O)C=C1,1.12µM,2.82µM,.,.,.
Cc1ccc(NNC(=O)c2ccno2)cc1Cl,.,14.1µM,?,.,.
SMILES,KinaseGlo FLuc,ALDH1A1 inh,LMNA splice mod,PNC assembly inh,HPGD inh
Cc1cc2cc(C(c3nnnn3CC3CCCO3)N3CCCc4ccccc43)c(=O)[nH]c2cc1C (stereo not drawn),-,2.51µM,-,?,?
O=C(CSc1nnc([C@@H]2CCCN2)o1)c1ccc(Cl)cc1,-,22µM,-,-,-
O=C1c2ccccc2C(=O)C1Cc1cccc2ccccc12,-,?,-,?,14µM
O=C(NNC(=O)c1ccc(NC(=O)c2ccccc2)cc1)c1ccccc1,-,-,-,.,.
COc1ccc2c(c1)O[C@@H](c1ccc3c(c1)OCO3)[C@H](OC(=O)NCc1ccc3c(c1)OCO3)C2=O,-,-,.,.,-
CCCCCCN(C(=O)CCCCCN1C(=O)NC(c2ccc(Cl)cc2)C(C(=O)OCc2ccccc2)=C1C)C(C(=O)NCCCC)c1ccc(OCC(=O)OC)c(C(=O)OC)c1 (stereo not drawn),-,-,-,-,-
CCN(CC)C1CCN(C(=O)CCc2nnc(CCCCc3ccccc3)o2)C1 (stereo not drawn),-,-,.,.,.
Cc1cccc(C(=O)Nc2nc(-c3ccc(Br)cc3)ns2)c1,.,.,-,.,.
CCn1c(/C=N/c2nc3ccccc3n2C)nc2ccccc21,-,?,?,-,-
CN(Cc1ccccc1)C1CC(=O)N(c2ccc(C(=O)O)cc2)C1=O (stereo not drawn),-,28.2µM,-,-,-
O=C(NCCc1csc(-c2cccc(F)c2)n1)c1ccccc1C(F)(F)F,.,.,-,.,.
COc1ccccc1N1CCN(c2ncnc3c2cnn3C)CC1,.,.,-,.,.
COc1ccc(C2=CC(c3ccc(OC)c(OC)c3)NC(=S)N2)cc1 (stereo not drawn),-,?,?,?,?
Cc1nnc(SCC(=O)c2ccc(Br)cc2)s1,-,-,-,.,.
Cc1[nH]nc(N=CC2=C(O)CC(C)(C)CC2=O)c1-c1ccc(Cl)cc1,-,14.1µM,-,-,-
O=C1C=C(NCc2ccncc2)CC(c2ccccc2)C1 (stereo not drawn),-,-,-,-,-
CN(C)S(=O)(=O)c1ccc2c(c1)nc(CCC(=O)Nc1ccc(N3CCOCC3)cc1)n2C,-,-,.,.,.
O=C(c1csnn1)N1CCC2(CC1)CN(c1ccccn1)C2,-,?,.,.,?
CCC(C)C1C(C#N)=C(N)OC2=C1C(=O)CC(C)(C)C2 (stereo not drawn),-,11µM,-,-,-
O=C(/C=C/c1ccccc1)NCCC1=CCCCC1,-,-,?,-,28µM
CCCSc1nnc2[nH]c(=O)cc(N)n12,-,-,-,-,-
CC(C)N(CC#CCC1(O)c2ccccc2-c2ccccc21)CCO,-,20µM,-,-,-
COc1ccc(C(=O)Nc2cccc(OC)c2)cc1,7.9µM,?,-,?,-
CC1=C(C(=O)OC(C)C)C(c2cccc([N+](=O)[O-])c2)n2c(cc(=O)[nH]c2=S)N1 (stereo not drawn),-,-,?,?,28µM
COc1cc(C(=O)N(CCCN(C)C)c2nc3c(OC)cccc3s2)cc(OC)c1OC,.,.,-,.,.
CCCOc1ccc(C(=O)CCN2CCN(C(=O)OCC)CC2)cc1,-,0.71µM,.,.,.
CCOC(=O)C1CCN(c2ncnc3c2nnn3Cc2ccccc2Cl)CC1,-,?,-,.,.
COC(=O)[C@H](Cc1ccccc1)NC(=O)O[C@H]1C(=O)c2cc(OC)ccc2O[C@@H]1c1ccc(OC)c(Br)c1,-,-,.,.,-
Cc1cccc(NC(=S)NNC(=O)c2cc3c(s2)CCC(C)C3)c1C (stereo not drawn),-,6.3µM,?,-,-
CC(=O)OCC(=O)[C@@]1(O)CC[C@@H]2[C@H]3CCC4=CC(=O)CC[C@]4(C)[C@]3(F)[C@@H](O)C[C@@]21C,-,-,-,.,-

# Source: PubChem BioAssay (National Center for Advancing Translational Sciences (NCATS))
